Screens: PubChem BioAssay, several laboratories
rCAG binder – binders of r(CAG) RNA repeats, primary screen, biochemical, fluorescence; r(CAG) RNA repeat, TO-PRO-1 dye displacement fluorescence; inhibition, % at 3 µM; 370,000 tested, 1.3% active;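 active means inhibition above the plate cutoff, the mean of all test compounds on that plate plus 3 SD, cut at about 35% in these data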;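 further: 0% = DMSO alone and 100% = 100 µM mitoxantrone as full dye displacement; higher means more dye released from RNA so lower well fluorescence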
NR3A LBD binder – binders of NR3A ligand-binding domain, primary screen, biophysical, differential scanning fluorimetry, uHTS; Glutamate receptor ionotropic, NMDA 3A (GRIN3A) ligand-binding domain; NR3A LBD differential scanning fluorimetry, Tm shift; 0% = protein alone, 100% = glycine-bound protein; Tm shift relative to glycine control, % at 25 µM; 340,000 tested, 2.5% active; AID 1259313, 2017;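 active means melting temperature shift of at least 10% of the positive control shift, at one fixed dose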
AHR activator – AHR activators, primary screen, cell-based, luminescence, luciferase reporter, human; AHR-responsive luciferase reporter cells; activation, % at 5 µM; 320,000 tested, 2.5% active; in the data active means activation above about 47%;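 further: 0% = vehicle wells and 100% = reference agonist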
proKLK7 act – proKLK7 zymogen activators, primary screen, biochemical, fluorescence intensity; purified proKLK7, EDANS-DABCYL substrate fluorescence; 100% is mature enzyme control, 0% vehicle; activation, % at 7 µM; 370,000 tested, 0.9% active; Kallikrein-7 (Homo sapiens), P49862;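 active means activation above the mean of all tested compounds plus 3 SD, computed per campaign excluding outliers beyond control limits, cut at about 13% in these data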
ADAM17 inh – ADAM17 inhibitors, primary screen, biochemical, QFRET. recombinant ADAM17, EDANS/DABCYL FRET peptide cleavage. inhibition, % at 6.95 µM. 370,000 tested, 0.83% active. Disintegrin and metalloproteinase domain-containing protein 17 (Homo sapiens), P78536;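 active means inhibition above the mean of compounds lying between control limits plus 3 SD, set per campaign, cut at about 8.5% in these data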;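 further: 0% = DMSO-only wells as the low control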
ADAM10 inh – human ADAM10 inhibitors, primary screen, biochemical, QFRET, HTS; Disintegrin and metalloproteinase domain-containing protein 10 (Homo sapiens), O14672; AID 720582, 2013; 370,000 tested, 0.62% active; inhibition, % at 7 µM; recombinant ADAM10, EDANS/DABCYL FRET peptide cleavage, 3 h;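 active means inhibition above a per-campaign cutoff equal to the mean of compounds falling between control-based bounds plus 3 SD, cut at about 20% in these data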;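 further: 0% = DMSO wells while the 100% control is not disclosed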
Target sequence (O14672 214-748 limits assumed): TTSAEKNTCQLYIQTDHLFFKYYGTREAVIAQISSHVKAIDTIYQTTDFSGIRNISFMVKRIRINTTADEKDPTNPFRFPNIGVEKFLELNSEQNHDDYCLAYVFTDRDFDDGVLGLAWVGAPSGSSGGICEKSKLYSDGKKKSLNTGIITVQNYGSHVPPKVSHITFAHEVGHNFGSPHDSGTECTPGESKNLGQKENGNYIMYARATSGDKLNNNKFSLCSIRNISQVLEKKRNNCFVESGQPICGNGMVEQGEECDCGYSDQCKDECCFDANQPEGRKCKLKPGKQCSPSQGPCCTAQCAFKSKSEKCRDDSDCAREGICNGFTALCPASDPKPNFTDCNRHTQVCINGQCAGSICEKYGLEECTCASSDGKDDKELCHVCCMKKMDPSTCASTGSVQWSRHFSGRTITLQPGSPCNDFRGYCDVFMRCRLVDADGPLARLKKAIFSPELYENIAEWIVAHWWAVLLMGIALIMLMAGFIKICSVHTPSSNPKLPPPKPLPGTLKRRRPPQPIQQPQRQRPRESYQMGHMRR
KLK7 act conf – proKLK7 zymogen activators, confirmation, biochemical, fluorescence intensity, triplicate; 3,200 tested, 68% active; shares compounds with proKLK7 act; purified proKLK7, EDANS-DABCYL substrate fluorescence; scaled: vehicle 0, mature enzyme 100; activation, % at 7 µM; AID 686949, 2013;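 active means activation, as change over the incubation, above the mean of all tested compounds plus 3 SD, cut at about 13% in these data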
EDANS interfere – EDANS-DABCYL substrate optical interference, artefact control for kallikrein-7 zymogen activator project, biochemical, fluorescence intensity, high throughput; shares compounds with proKLK7 act; no enzyme, 4 h; solvent 0%, active enzyme control 100%; activation, % at 7 µM; 3,200 tested, 80% active;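 active means activation above the all-compound mean plus 3 SD, ignoring values outside control-based bounds, cut at about 4.8% in these data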;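 further: value is the 4 h activation minus the activation read at time zero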
EDANS interf – counter-screen for kallikrein-7 activators: EDANS-DABCYL interference, dose response; shares compounds with proKLK7 act; EDANS-DABCYL peptide fluorescence interference, no enzyme; EC50, µM; 250 tested, 20% active; AID 720493;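 active means compounds that raise the fluorescence signal in this interference counterscreen, with EC50 at or below 10 µM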;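 further: intact quenched peptide substrate alone read at 355 nm excitation and 520 nm emission; signal is fluorescence gain from T0 to T4 after four hours at room temperature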
The depositor's hits bear a star; i = inactive; . = no result shown. Shown are actives, neighbours in structure and some others; about 7% of the full set was active somewhere.

SMILES	rCAG binder	NR3A LBD binder	AHR activator	proKLK7 act	ADAM17 inh	ADAM10 inh	KLK7 act conf	EDANS interfere	others
COc1ccc(N=Nc2c(C)n[nH]c2C)cc1	-1	-1	47	-1	3	11	.	.
O=C(OC12CCCN(C1)/C(=C/c1cccnc1)C2)c1cccc(F)c1 (centres undefined)	6	.	.	1	3	0	.	.
O=S(=O)(c1ccc(C(F)(F)F)cc1)N1CCCc2nc(-c3ccc(Br)cc3)ccc21	3	.	.	1	-1	-12	.	.
COc1ccccc1NCc1nc2ccccc2n1C	.	.	.	.	-3	-2	.	.
O=C(CCc1n[nH]c(=O)[nH]c1=O)Nc1cccc([N+](=O)[O-])c1	10	-1	2	16*	6	3	-1	0
COc1ccc(NC(=O)Cn2nnc(-c3ccccc3NS(=O)(=O)c3ccc(OC)cc3)n2)cc1	0	1	2	1	-1	-3	.	.
O=C(O)c1cc2c(s1)-c1ccccc1OC2	2	-2	20	34*	i	i	77*	73*
CCC1CCCCN1S(=O)(=O)c1ccc(NC(=O)c2cccs2)cc1 (centres undefined)	8	-13	-1	0	6	19	.	.
CC(=O)NC(=S)Nc1ccc(NC(=O)c2cccs2)cc1	0	-27	-2	1	0	8	.	.
O=C(Nc1ccc2c(c1)OCO2)NC1CCN(S(=O)(=O)c2ccc(F)cc2)CC1	1	.	.	0	0	-7	.	.
COC(=O)[C@]12CCCCC=C1N(Cc1ccc(OC)cc1)C(=O)[C@@H]2CC(=O)NCCCCc1ccccc1	2	.	.	0	6	15	.	.
CCc1ccc(/C=C2\Oc3c(ccc(O)c3CN3CCN(C)CC3)C2=O)cc1	-9	-1	-1	58*	-45	-90	17*	37*
CC(NC(=O)c1ccco1)c1ccc(-n2ccnc2)cc1 (centres undefined)	-2	2	8	0	0	-12	.	.
CCN(CC)CCNC(=O)c1ccc(NC(=O)c2cc(-c3ccco3)nc3ccccc23)cc1	4	-1	-2	31*	-148	-406	-34	-21
Cn1c(=O)c2cc(NC(=O)NCCc3ccccc3)ccc2n1Cc1ccc(F)cc1	2	.	.	16*	i	i	1	0
CN(C)Cc1ccccc1-c1cccc2nccn12	3	.	.	19*	-86	-331	2	3
COc1ccc(N2CCN(CCC(=O)c3ccc4ccccc4c3)CC2)cc1	-5	-1	2	22*	-12	-14	15*	15*
COc1ccc(-c2sc3ccccc3c2-c2ccc(OC)cc2F)cc1	7	.	.	-4	-4	-18	.	.
CCC1CCCCN1C(=O)COC(=O)c1cc2ccccc2cc1O (centres undefined)	1	0	0	4	-15	-25	.	.
COc1ccc(C2C(C#N)=C(C)NC3=C2C(=O)CC(C)(C)C3)cc1 (centres undefined)	0	-1	2	21*	-329	i	61*	66*
O=C(O/N=C(\c1ccccc1)c1ccncc1)c1ccccc1Cl	-4	0	2	-1	-2	4	.	.
COCc1[nH]nc2c1C(c1ccc(C)cc1)NC2=O (centres undefined)	3	.	.	0	1	-9	.	.
COC(=O)C1CN(C2CCCC2)CCS(=O)(=O)N1Cc1ccc(OC)cc1 (centres undefined)	2	.	.	0	-3	-2	.	.
COCCn1nnnc1C(c1cc2cccc(C)c2[nH]c1=O)N1CCN(c2ccccc2F)CC1 (centres undefined)	3	3	8	20*	-12	-49	17*	17*
C=CCNc1oc(/C=C/c2ccccc2)nc1C#N	0	-1	3	46*	i	i	66*	68*
SMILES	rCAG binder	NR3A LBD binder	AHR activator	proKLK7 act	ADAM17 inh	ADAM10 inh	KLK7 act conf	EDANS interfere	others
Nc1c(C(=O)NCCN2CCOCC2)c2nc3ccccc3nc2n1-c1ccccc1	5	-6	5	28*	i	i	8	9.1*
CCOc1ccc(NC(=O)COC(=O)c2ccc(S(=O)(=O)N3CCOCC3)cc2)cc1	-2	2	3	0	-6	-11	.	.
O=C1c2ccccc2/C(=C\c2ccc(O[C@@H]3CCCCO3)cc2)N1c1ccccc1	7	.	.	100*	-46	-176	4	15*
CCOc1c(OC)ccc2c3c(c(=O)oc12)CCCC3	2	-1	-1	3	-49	-126	.	.
Cc1cn2c(N)c(C=C3C=C(Cl)C(=O)C(Cl)=C3)c(=O)nc2s1	3	0	.	0	-9	-15	.	.
Cc1cccn2c(=O)c3cc(C(=O)NCCCN4CCCC4=O)n(C)c3nc12	-1	-1	-5	14*	i	i	7	15*
CC(/C=N/NC(=O)c1cc(C2CC2)[nH]n1)=C\c1ccccc1	-2	-8	24	1	-2	-3	.	.
O=C(/C=C/c1cc(Br)ccc1O)c1ccco1	8	-1	2	-1	0	6	.	.
CN(C(=O)c1cccnc1)c1nnc(-c2cnccn2)s1	-2	2	3	42*	-7	-9	33*	34*
COc1ccc2oc(=O)c(/C(N)=N/NC(=O)c3ccncc3)cc2c1	-1	2	4	15*	-33	-73	121*	135*
Nc1ncc2c(n1)-c1ccccc1CC2	-3	0	-1	3	-218	i	.	.
CCn1ncc(-c2ccnc3cc(C(=O)O)nn23)c1C	3	0	3	13*	-311	i	39*	44*
COC(=O)C1=C(C)N(Cc2ccccc2C(F)(F)F)C(=NCc2ccc(C(F)(F)F)cc2)NC1c1ccccc1 (centres undefined)	2	.	.	0	-1	-1	.	.
